From PubChem BioAssay
Activity calls are given as the source filed them.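 How the source made its calls, unless noted: active means compounds lowering colon cancer cell viability after pretreatment blocking the GSK3B kinase; inactive means the rest.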

Legend:
[1] = Wnt pathway potentiators raising nuclear beta-catenin – imaging, WNT3A-conditioned medium, mouse C2C12, NPC library, primary screen (AID 1117326; in the data active means nuclear beta-catenin stimulation mostly above about 4.2%, no sharp cut-off; inactive means mostly below about 10%; further: reference of the scale not given here); conditions: stronger effect = higher value
[2] = stimulators of insulin release from INS-1E, primary screen, cell-based, 5 mM glucose, NPC library (AID 1117329;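 active means compound raises insulin release from rat beta cells at 5 mM glucose, no numeric limit stated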; further: reference of the scale not given here); conditions: rat INS-1E insulin secretion, at 10 µM, stronger effect = higher value
[3] = growth inhibition of GSK3B-pretreated HCT116 cells – cell-based, CellTiter-Glo, 0.2 to 20 µM (AID 1117336); conditions: HCT116 viability after GSK3B inhibitor, at 20 µM, stronger effect = higher value
[4] = inhibition of endothelial tube formation, primary screen, imaging, VEGF stimulated, CD31 staining, tube area, NPC library (AID 1117340;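 active means compound that reduces growth-factor-driven endothelial tube area in a mixed cell culture, no cutoff stated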); conditions: VEGF-stimulated ADSC/ECFC co-culture, at 10 µM, stronger effect = higher value
[5] = GLP1 release stimulators, primary, NCI-H716, NPC library (AID 1117341;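 active means compound raises GLP1 secretion from the human gut endocrine cells, with no numeric limit stated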; further: reference of the scale not given here); conditions: NCI-H716 cells, at 10 µM, stronger effect = higher value
[6] = HCT116 colon cancer cell growth inhibition, primary screen, CellTiter-Glo luminescence, NPC library (AID 1117342;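 active means compounds that lower survival of HCT116 colon cancer cells in the luminescence readout, no numeric limit stated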); conditions: at 20 µM (top of the series)
[7] = reduced SW480 viability measured with CellTiter-Glo, NPC library, primary (AID 1117343;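 active means compounds that lower viability of the colon cancer cells in the luminescence readout, with no numeric limit stated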); conditions: CellTiter-Glo luminescence; at 20 µM (top of the series)
[8] = NPC library primary testing for decreased DLD-1 cell viability via CellTiter-Glo (AID 1117346;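 active means compounds that lower survival of DLD-1 colon cancer cells in the luminescence readout, no cutoff given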); conditions: DLD-1 viability, CellTiter-Glo luminescence; at 20 µM (top of the series)

COc1ccnc2c1CCCCC2S(=O)c1nc2ccccc2[nH]1 (stereo not given)
3%: nuclear beta-catenin stimulation ([1]; stimulation, at 2 µM)
inactive: nuclear beta-catenin stimulation ([1]; at 10 µM) -0.3% | insulin secretion stimulation [2] 1.6% | viability decrease [3] -54.1% | tube area decrease [4] 13.2% | GLP1 secretion stimulation [5] 9.2% | inhibition of viability [6] 27.5% | viability decrease (inhibition) [7] 31.6% | viability decrease (inhibition) [8] 11.3%

O=P(O)(O)OCC(O)CO (stereo not given)
inactive: nuclear beta-catenin stimulation ([1]; at 10 µM) 0.5% | insulin secretion stimulation [2] -2.1% | viability decrease [3] 4.35% | tube area decrease [4] -14.2% | GLP1 secretion stimulation [5] 0.6% | inhibition of viability [6] 9.3% | viability decrease (inhibition) [7] 23.1% | viability decrease (inhibition) [8] 18.2%
0.5%: nuclear beta-catenin stimulation ([1]; stimulation, at 2 µM)

C/C(=C1\CCOC(=O)S1)N(C=O)Cc1cnc(C)nc1N
inactive: nuclear beta-catenin stimulation ([1]; at 10 µM) -0.3% | insulin secretion stimulation [2] 4.7% | viability decrease [3] -6.1% | tube area decrease [4] -16.6% | GLP1 secretion stimulation [5] 8.1% | inhibition of viability [6] 19.8% | viability decrease (inhibition) [7] 3.7% | viability decrease (inhibition) [8] 1.5%
0.1%: nuclear beta-catenin stimulation ([1]; stimulation, at 2 µM)

O=C(Oc1ccccc1)c1ccccc1O
active: viability decrease (inhibition) [7] 84.4%
-1%: nuclear beta-catenin stimulation ([1]; stimulation, at 2 µM)
inactive: nuclear beta-catenin stimulation ([1]; at 10 µM) -0.5% | insulin secretion stimulation [2] -1.5% | viability decrease [3] -4.35% | tube area decrease [4] 14.3% | GLP1 secretion stimulation [5] -1.2% | inhibition of viability [6] 9.1% | viability decrease (inhibition) [8] 12.1%

Cc1onc(-c2ccccc2)c1C(=O)Cl
inactive: nuclear beta-catenin stimulation ([1]; at 10 µM) 0% | insulin secretion stimulation [2] 2.75% | viability decrease [3] 0.5% | tube area decrease [4] -12.1% | GLP1 secretion stimulation [5] 1.7% | inhibition of viability [6] 1.8% | viability decrease (inhibition) [7] -5.7% | viability decrease (inhibition) [8] -12.5%
-1.4%: nuclear beta-catenin stimulation ([1]; stimulation, at 2 µM)

CCC(CN)=C(c1ccccc1)c1ccccc1
active: insulin secretion stimulation [2] 29.4% | inhibition of viability [6] 78.6% | viability decrease (inhibition) [7] 92% | viability decrease (inhibition) [8] 55.1%
inactive: nuclear beta-catenin stimulation ([1]; at 10 µM) -0.1% | viability decrease [3] 17.9% | tube area decrease [4] 7% | GLP1 secretion stimulation [5] 2.2%
0.1%: nuclear beta-catenin stimulation ([1]; stimulation, at 2 µM)

CCOC(=O)c1ccc(O)c(O)c1
inactive: nuclear beta-catenin stimulation ([1]; at 10 µM) 4.9% | insulin secretion stimulation [2] 4% | tube area decrease [4] 24% | GLP1 secretion stimulation [5] -0.3%
3.4%: nuclear beta-catenin stimulation ([1]; stimulation, at 2 µM)
active: viability decrease [3] 88.4% | inhibition of viability [6] 63.9% | viability decrease (inhibition) [7] 77.7% | viability decrease (inhibition) [8] 56.4%

Oc1cccc(O)c1O
active: viability decrease [3] 68.9% | viability decrease (inhibition) [7] 101%
2.5%: nuclear beta-catenin stimulation ([1]; stimulation, at 2 µM)
inactive: nuclear beta-catenin stimulation ([1]; at 10 µM) 5% | insulin secretion stimulation [2] 2.5% | tube area decrease [4] 24.9% | GLP1 secretion stimulation [5] -1% | inhibition of viability [6] 45.7% | viability decrease (inhibition) [8] 17.2%

CCCCCCCCCCCCSCCOCCO
inactive: nuclear beta-catenin stimulation ([1]; at 10 µM) 0.7% | insulin secretion stimulation [2] -1.7% | viability decrease [3] 9.65% | tube area decrease [4] 6.6% | GLP1 secretion stimulation [5] 1.9% | inhibition of viability [6] -38.8%
2%: nuclear beta-catenin stimulation ([1]; stimulation, at 2 µM)
active: viability decrease (inhibition) [7] 122% | viability decrease (inhibition) [8] 94.7%

CCOC(=O)COc1ccc2c(C)c(CCN(CC)CC)c(=O)oc2c1Cl
-0.4%: nuclear beta-catenin stimulation ([1]; stimulation, at 2 µM)
inactive: nuclear beta-catenin stimulation ([1]; at 10 µM) -2.3% | insulin secretion stimulation [2] 0% | viability decrease [3] -5% | GLP1 secretion stimulation [5] 2.5% | inhibition of viability [6] 15.1% | viability decrease (inhibition) [7] 7.8% | viability decrease (inhibition) [8] -17.9%
active: tube area decrease [4] 45.5%

CC(C)(C)c1ccc(C(=O)CCCCl)cc1
inactive: nuclear beta-catenin stimulation ([1]; at 10 µM) -0.1% | insulin secretion stimulation [2] 3.7% | viability decrease [3] -2.4% | tube area decrease [4] 20.9% | GLP1 secretion stimulation [5] -3.6% | inhibition of viability [6] 10.3% | viability decrease (inhibition) [7] -21.3% | viability decrease (inhibition) [8] 0.9%
0.6%: nuclear beta-catenin stimulation ([1]; stimulation, at 2 µM)

COc1ccc(OC(=O)N(CC(=O)O)Cc2ccc(OCCc3nc(-c4ccccc4)oc3C)cc2)cc1
active: viability decrease [3] 100% | GLP1 secretion stimulation [5] 51.7% | inhibition of viability [6] 86.4% | viability decrease (inhibition) [7] 105% | viability decrease (inhibition) [8] 91.5%
-0.5%: nuclear beta-catenin stimulation ([1]; stimulation, at 2 µM)
inactive: nuclear beta-catenin stimulation ([1]; at 10 µM) 1% | insulin secretion stimulation [2] -0.3% | tube area decrease [4] -9%

O=Cc1ccccc1C=O
inactive: nuclear beta-catenin stimulation ([1]; at 10 µM) -0.8% | insulin secretion stimulation [2] -0.6% | viability decrease [3] 1.65% | tube area decrease [4] 9.9% | GLP1 secretion stimulation [5] 2.6% | inhibition of viability [6] -1.7% | viability decrease (inhibition) [7] 12.2% | viability decrease (inhibition) [8] -1.7%
0.2%: nuclear beta-catenin stimulation ([1]; stimulation, at 2 µM)

O=C(CCCCCCCCC#CI)Oc1ccccc1
active: viability decrease [3] 56% | viability decrease (inhibition) [7] 68.3% | viability decrease (inhibition) [8] 63.9%
inactive: nuclear beta-catenin stimulation ([1]; at 10 µM) 3% | insulin secretion stimulation [2] -1.7% | tube area decrease [4] 13% | GLP1 secretion stimulation [5] 0.3% | inhibition of viability [6] -7.3%
0.2%: nuclear beta-catenin stimulation ([1]; stimulation, at 2 µM)

C[C@H]1O[C@@H](O[C@H]2CC[C@@]3(C)[C@H](CC[C@@H]4[C@@H]3C[C@@H](O)[C@]3(C)[C@@H](C5=CC(=O)OC5)CC[C@]43O)C2)C[C@H](O)[C@@H]1O[C@H]1C[C@H](O)[C@H](O[C@H]2C[C@H](O)[C@H](O[C@@H]3O[C@H](CO)[C@@H](O)[C@H](O)[C@H]3O)[C@@H](C)O2)[C@@H](C)O1
active: viability decrease [3] 65% | tube area decrease [4] 108% | inhibition of viability [6] 54.5% | viability decrease (inhibition) [7] 69.4% | viability decrease (inhibition) [8] 79.5%
inactive: nuclear beta-catenin stimulation ([1]; at 10 µM) -1% | insulin secretion stimulation [2] -0.5% | GLP1 secretion stimulation [5] 8%
-0.7%: nuclear beta-catenin stimulation ([1]; stimulation, at 2 µM)
